Experimental data reported in PubChem BioAssay (EPA / NIEHS).
Results filed as inconclusive are left out. Activity calls are given as the source filed them. How the source made its calls, unless noted: active means hit-call score of the fitted dose curve at least 0.9, where 1 is the maximum; inconclusive means response in the unintended direction; inactive means score below 0.9.

Tests used:
[1] = biological target: human Peroxisome Proliferator-activated Receptor alpha (PPARa), PPARA (gene 5465) (UniProt Q07869); assay: ATG_PPARa_TRANS: Attagene TRANS-FACTORIAL HepG2 Assay for human Peroxisome Proliferator-activated Receptor alpha (PPARa) (AID 2283001);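 on AC50: potency for gain of reporter signal over DMSO so agonist or activator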
human Peroxisome Proliferator-activated Receptor alpha (PPARa), PPARA (gene 5465), sequence (Q07869 whole entry, looked up, the tested form may be a part): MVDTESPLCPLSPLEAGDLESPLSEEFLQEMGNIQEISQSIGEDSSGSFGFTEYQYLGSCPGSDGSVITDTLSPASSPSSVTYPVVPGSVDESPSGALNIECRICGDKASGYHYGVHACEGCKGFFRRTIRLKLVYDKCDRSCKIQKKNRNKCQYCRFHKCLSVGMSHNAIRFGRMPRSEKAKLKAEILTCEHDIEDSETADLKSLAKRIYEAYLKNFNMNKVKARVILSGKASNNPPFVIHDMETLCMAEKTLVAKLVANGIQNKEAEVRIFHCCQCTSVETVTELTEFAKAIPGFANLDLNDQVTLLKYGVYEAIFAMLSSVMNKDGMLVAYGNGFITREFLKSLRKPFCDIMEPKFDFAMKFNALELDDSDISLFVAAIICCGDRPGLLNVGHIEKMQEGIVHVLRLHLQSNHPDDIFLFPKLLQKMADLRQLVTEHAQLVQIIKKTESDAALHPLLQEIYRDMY
Outline: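 Reporter transcripts from GAL4-UAS units in transfected HepG2 were quantified 24 h after dosing. Detection used reverse transcription, PCR, fluorescent primer extension and capillary electrophoresis, with DMSO as baseline.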

[2] = biological target: human Peroxisome Proliferator-activated Receptor delta (PPARd), PPARD (gene 5467) (UniProt Q03181); assay: ATG_PPARd_TRANS: Attagene TRANS-FACTORIAL HepG2 Assay for human Peroxisome Proliferator-activated Receptor delta (PPARd) (AID 2283002)
human Peroxisome Proliferator-activated Receptor delta (PPARd), PPARD (gene 5467), sequence (Q03181 whole entry, looked up, the tested form may be a part): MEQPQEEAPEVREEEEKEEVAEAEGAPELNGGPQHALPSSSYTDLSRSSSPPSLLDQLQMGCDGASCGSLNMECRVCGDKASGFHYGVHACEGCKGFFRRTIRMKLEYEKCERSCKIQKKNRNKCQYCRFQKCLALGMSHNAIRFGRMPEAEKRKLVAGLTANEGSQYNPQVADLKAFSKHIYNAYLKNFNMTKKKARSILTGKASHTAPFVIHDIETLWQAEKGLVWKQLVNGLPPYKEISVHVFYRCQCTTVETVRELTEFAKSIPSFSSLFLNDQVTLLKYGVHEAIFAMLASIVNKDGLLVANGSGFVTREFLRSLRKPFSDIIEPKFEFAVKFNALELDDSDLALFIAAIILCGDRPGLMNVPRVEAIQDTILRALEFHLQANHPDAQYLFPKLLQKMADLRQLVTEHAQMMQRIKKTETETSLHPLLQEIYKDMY
Outline: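 Read-out is induced reporter mRNA, quantified by RT-PCR with fluorescent labelling and capillary electrophoresis after 24 h dosing. Cells are HepG2 transiently carrying multiple GAL4-UAS reporter units driven by exogenous NR-GAL4 chimeras; DMSO serves as baseline.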

[3] = read-out: Intercellular Adhesion Molecule 1 (ICAM1), ICAM1 (gene 3383); assay: BSK_3C_ICAM1: BioMAP Diversity Plus: 3C Assay for Intercellular Adhesion Molecule 1 (ICAM1) Biomarker Activity (AID 2283003; active means hit-call score of the fitted dose curve at least 0.9, where 1 is the maximum; inactive means score below 0.9); details: primary human endothelial cells (HUVEC); actives raise or lower the signal
Outline: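 Primary human umbilical vein endothelial cells in the BioMAP 3C system were exposed to chemicals for 24 h, then ICAM-1 was quantified by ELISA. Activity was fitted bidirectionally against the DMSO negative control baseline.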

[4] = BSK_3C_Proliferation: Cell Proliferation Assessment in the BioMAP Diversity Plus: 3C Assay (AID 2283006; active means hit-call score of the fitted dose curve at least 0.9, where 1 is the maximum; inactive means score below 0.9;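 on AC50: potency may reflect either rise or fall in cell number versus DMSO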); details: primary human endothelial cells (HUVEC)
Outline: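 Human umbilical vein endothelial cells were grown sub-confluent and exposed to chemical for 48 h, then fixed with 10% TCA and stained with 0.1% sulforhodamine B; absorbance at 560 nm gave relative cell number, fitted bidirectionally against DMSO baseline.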

[5] = biological target: Peroxisome proliferator-activated receptor gamma (Homo sapiens) (UniProt P37231); assay: ATG_PPARg_TRANS: Attagene TRANS-FACTORIAL HepG2 Assay for human Peroxisome Proliferator-activated Receptor-gamma (PPARg) (AID 2283007)
Peroxisome proliferator-activated receptor gamma (Homo sapiens), sequence (P37231 whole entry, looked up): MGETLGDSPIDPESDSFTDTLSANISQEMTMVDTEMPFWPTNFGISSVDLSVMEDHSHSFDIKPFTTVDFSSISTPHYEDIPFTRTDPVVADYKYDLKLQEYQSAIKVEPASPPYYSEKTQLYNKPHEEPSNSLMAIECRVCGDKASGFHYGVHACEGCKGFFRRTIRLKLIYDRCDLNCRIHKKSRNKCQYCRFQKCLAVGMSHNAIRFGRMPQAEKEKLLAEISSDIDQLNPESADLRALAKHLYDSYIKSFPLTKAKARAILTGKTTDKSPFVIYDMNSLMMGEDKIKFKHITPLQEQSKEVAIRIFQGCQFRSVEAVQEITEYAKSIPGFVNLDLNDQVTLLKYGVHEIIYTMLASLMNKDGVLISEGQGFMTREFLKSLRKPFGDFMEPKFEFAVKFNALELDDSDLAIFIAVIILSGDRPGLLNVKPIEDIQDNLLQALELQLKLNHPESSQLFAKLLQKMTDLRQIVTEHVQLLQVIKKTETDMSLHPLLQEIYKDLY
Outline: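 Multiplexed reporter transcription units in HepG2, 24 h dosing, reporter transcripts quantified by fluorescent RT-PCR and capillary electrophoresis. Increase over DMSO scored.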

[6] = biological target: Nuclear receptor subfamily 1 group I member 2 (Homo sapiens) (UniProt O75469); assay: ATG_PXR_TRANS: Attagene TRANS-FACTORIAL HepG2 Assay for human Pregnane X Receptor (PXR) (AID 2283008)
Nuclear receptor subfamily 1 group I member 2 (Homo sapiens), sequence (O75469 whole entry, looked up, the tested form may be a part): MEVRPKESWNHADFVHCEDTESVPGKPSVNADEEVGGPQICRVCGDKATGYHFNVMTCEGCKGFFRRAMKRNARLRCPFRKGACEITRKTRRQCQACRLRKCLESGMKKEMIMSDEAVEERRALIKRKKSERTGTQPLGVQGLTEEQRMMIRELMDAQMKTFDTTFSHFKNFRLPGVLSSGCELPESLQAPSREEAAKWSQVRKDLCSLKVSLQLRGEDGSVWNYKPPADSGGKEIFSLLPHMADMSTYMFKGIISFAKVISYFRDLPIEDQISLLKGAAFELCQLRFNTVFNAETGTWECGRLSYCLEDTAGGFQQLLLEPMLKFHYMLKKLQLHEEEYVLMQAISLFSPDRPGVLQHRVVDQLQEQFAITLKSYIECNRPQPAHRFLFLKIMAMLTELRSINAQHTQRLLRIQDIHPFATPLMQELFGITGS
Outline: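 Fluorescence intensity of FAM-labelled, HpaI-digested reporter amplicons, separated by capillary electrophoresis, quantifies induction. HepG2 cells with PXR-Gal4 trans-reporter system were exposed 24 h; DMSO defines baseline.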

[7] = biological target: human RAR-related Orphan Receptor beta (RORb), RORB (gene 6096) (UniProt Q92753); assay: ATG_RORb_TRANS: Attagene TRANS-FACTORIAL HepG2 Assay for human RAR-related Orphan Receptor beta (RORb) (AID 2283010)
human RAR-related Orphan Receptor beta (RORb), RORB (gene 6096), sequence (Q92753 whole entry, looked up, the tested form may be a part): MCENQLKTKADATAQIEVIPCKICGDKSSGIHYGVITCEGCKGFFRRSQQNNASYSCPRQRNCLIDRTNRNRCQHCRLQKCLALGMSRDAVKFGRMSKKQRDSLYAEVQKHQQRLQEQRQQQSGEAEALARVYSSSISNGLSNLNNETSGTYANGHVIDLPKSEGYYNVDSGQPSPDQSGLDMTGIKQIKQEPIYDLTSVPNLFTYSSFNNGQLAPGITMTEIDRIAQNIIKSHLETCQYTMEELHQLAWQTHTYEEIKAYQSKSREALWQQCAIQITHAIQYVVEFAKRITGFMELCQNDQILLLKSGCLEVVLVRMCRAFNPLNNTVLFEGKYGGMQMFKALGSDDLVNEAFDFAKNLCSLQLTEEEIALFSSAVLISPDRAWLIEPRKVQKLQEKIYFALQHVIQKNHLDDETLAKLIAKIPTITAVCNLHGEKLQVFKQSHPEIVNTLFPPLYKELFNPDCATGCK
Outline: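 HepG2 cells were transiently transfected with multiplexed GAL4-UAS reporter units expressing chimeric nuclear receptor–GAL4 proteins, then dosed for 24 h. Reporter mRNA was quantified by RT-PCR with fluorescent labelling and capillary electrophoresis; gain of signal was fitted relative to DMSO.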

[8] = biological target: Retinoic acid receptor alpha (Homo sapiens) (UniProt P10276); assay: ATG_RARa_TRANS: Attagene TRANS-FACTORIAL HepG2 Assay for human Retinoic Acid Receptor alpha (RARa) (AID 2283005);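 on AC50: potency for increased reporter signal meaning RARa activation over DMSO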
Retinoic acid receptor alpha (Homo sapiens), sequence (P10276 whole entry, looked up, the tested form may be a part): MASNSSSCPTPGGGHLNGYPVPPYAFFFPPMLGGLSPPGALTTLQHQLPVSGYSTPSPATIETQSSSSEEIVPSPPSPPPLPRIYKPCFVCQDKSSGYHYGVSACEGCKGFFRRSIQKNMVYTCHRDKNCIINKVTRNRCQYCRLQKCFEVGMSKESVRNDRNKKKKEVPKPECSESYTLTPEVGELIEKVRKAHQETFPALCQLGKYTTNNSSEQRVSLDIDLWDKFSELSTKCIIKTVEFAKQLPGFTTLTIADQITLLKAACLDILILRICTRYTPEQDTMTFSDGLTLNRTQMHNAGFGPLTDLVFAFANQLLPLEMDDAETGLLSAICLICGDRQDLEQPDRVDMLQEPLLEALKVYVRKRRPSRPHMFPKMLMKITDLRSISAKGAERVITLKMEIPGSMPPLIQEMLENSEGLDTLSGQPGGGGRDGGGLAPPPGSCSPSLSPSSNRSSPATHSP
Outline: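 Reporter transcripts, measured by RT-PCR with fluorescent labeling and capillary electrophoresis after 24 h dosing, reflect activity of an exogenous human RARa–GAL4 fusion in transiently transfected HepG2. Fitted for increase relative to DMSO.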

[9] = biological target: human Retinoic Acid Receptor gamma (RARg), RARG (gene 5916) (UniProt P13631); assay: ATG_RARg_TRANS: Attagene TRANS-FACTORIAL HepG2 Assay for human Retinoic Acid Receptor gamma (RARg) (AID 2283009)
human Retinoic Acid Receptor gamma (RARg), RARG (gene 5916), sequence (P13631 whole entry, looked up, the tested form may be a part): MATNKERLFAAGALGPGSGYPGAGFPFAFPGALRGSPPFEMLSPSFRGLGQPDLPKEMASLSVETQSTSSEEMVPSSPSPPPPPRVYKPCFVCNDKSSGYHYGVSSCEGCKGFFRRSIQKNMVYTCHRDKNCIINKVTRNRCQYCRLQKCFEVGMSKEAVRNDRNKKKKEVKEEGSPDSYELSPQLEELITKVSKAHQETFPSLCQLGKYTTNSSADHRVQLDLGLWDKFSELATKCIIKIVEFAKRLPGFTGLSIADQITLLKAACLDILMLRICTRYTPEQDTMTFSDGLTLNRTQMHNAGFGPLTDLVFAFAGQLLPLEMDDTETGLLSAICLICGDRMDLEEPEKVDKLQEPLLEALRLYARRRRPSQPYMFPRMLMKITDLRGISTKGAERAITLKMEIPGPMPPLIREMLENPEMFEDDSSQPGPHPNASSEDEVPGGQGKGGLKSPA
Outline: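 HepG2 cells transiently transfected with multiplexed reporter units expressing chimeric RARg-GAL4 and GAL4-UAS-driven reporters; 24 h compound exposure. Reporter mRNA quantified by RT-PCR with fluorescent labelling and capillary electrophoresis; gain-of-signal fitted relative to DMSO baseline.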

[10] = biological target: human Retinoic Acid Receptor beta (RARb), RARB (gene 5915) (UniProt P10826); assay: ATG_RARb_TRANS: Attagene TRANS-FACTORIAL HepG2 Assay for human Retinoic Acid Receptor beta (AID 2283004)
human Retinoic Acid Receptor beta (RARb), RARB (gene 5915), sequence (P10826 whole entry, looked up, the tested form may be a part): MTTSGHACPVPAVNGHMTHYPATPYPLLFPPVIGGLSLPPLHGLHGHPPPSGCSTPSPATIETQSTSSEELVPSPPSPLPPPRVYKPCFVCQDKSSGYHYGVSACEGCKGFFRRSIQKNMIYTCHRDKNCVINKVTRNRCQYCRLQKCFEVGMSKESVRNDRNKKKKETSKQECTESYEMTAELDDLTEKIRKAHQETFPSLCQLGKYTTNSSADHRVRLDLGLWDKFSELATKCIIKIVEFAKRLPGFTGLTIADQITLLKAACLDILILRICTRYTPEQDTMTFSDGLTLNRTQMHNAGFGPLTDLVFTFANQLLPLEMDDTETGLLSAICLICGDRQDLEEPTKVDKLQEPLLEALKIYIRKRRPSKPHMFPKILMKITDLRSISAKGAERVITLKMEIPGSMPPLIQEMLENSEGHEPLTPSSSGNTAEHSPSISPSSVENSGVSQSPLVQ
Outline: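 Fluorescent capillary-electrophoresis detection of GAL4-UAS reporter mRNA defines the endpoint, with induction over DMSO-treated wells scored as activity. Transiently transfected human hepatoma HepG2 cells expressing exogenous NR–Gal4 proteins are exposed to test chemicals for 24 h.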

Measured: AC50

COP(=S)(OC)Oc1ccc([N+](=O)[O-])c(C)c1
active: [4] 25.6 µM | [5] 32.6 µM
inactive: [1] | [2] | [3] | [6] | [7]

Nc1cnn(-c2ccccc2)c(=O)c1Cl
active: [5] 22.4 µM
inactive: [1] | [2] | [3] | [4] | [7]

N#Cc1c[nH]cc1-c1cccc2c1OC(F)(F)O2
inactive: [1] | [3] | [6]
active: [4] 5.61 µM | [5] 19.5 µM

COCC(C)N(C(=O)CCl)c1c(C)csc1C (stereo not given)
inactive: [1] | [3] | [4] | [6]
active: [5] 3.79 µM

CCCCC(O)(Cn1cncn1)c1ccc(Cl)cc1Cl (stereo not given)
inactive: [2] | [3] | [5] | [6]
active: [4] 26.2 µM

CCNC(=O)NC(=O)C(C#N)=NOC
inactive: [2] | [3] | [8] | [4] | [5] | [7]

Clc1nc(Cl)nc(Nc2ccccc2Cl)n1
active: [5] 9.95 µM
inactive: [3] | [8] | [4] | [6]

COC(=O)N(C(=O)N1CO[C@@]2(C(=O)OC)Cc3cc(Cl)ccc3C2=N1)c1ccc(OC(F)(F)F)cc1
active: [4] 5.55 µM | [6] 5.9 µM
inactive: [2] | [3] | [5] | [9] | [7]

COC(=O)NS(=O)(=O)c1ccc(N)cc1
inactive: [1] | [3] | [4] | [5] | [6]

COC(=O)NC(=S)Nc1ccccc1NC(=S)NC(=O)OC
inactive: [2] | [3] | [4] | [5] | [6] | [7]

CCSC(=O)N1CCCCCC1
active: [6] 84.4 µM
not listed: [1]
inactive: all other assays above

C=C(C)CN(CC)c1c([N+](=O)[O-])cc(C(F)(F)F)cc1[N+](=O)[O-]
active: [8] 30.2 µM | [4] 33.4 µM | [6] 13.6 µM
inactive: [3] | [10] | [5] | [9]

CCCC(=NOCC)C1=C(O)CC(CC(C)SCC)CC1=O (stereo not given)
not listed: [1]
inactive: all other assays above

CCOP(=O)(OCC)Oc1nc(Cl)c(Cl)cc1Cl
inactive: [2] | [3] | [6]
active: [4] 8.46 µM | [5] 30.8 µM

CSC(=O)c1c(C(F)F)nc(C(F)(F)F)c(C(=O)SC)c1CC(C)C
active: [4] 15.7 µM | [5] 10.9 µM | [6] 1.66 µM
not listed: [1] | [8]
inactive: all other assays above

CCCCOCN(C(=O)CCl)c1c(CC)cccc1CC
active: [3] 32.2 µM | [4] 28.2 µM | [5] 1.38 µM
inactive: [1] | [6] | [7]

CO/N=C(/C1=NOCCO1)c1ccccc1Oc1ncnc(Oc2ccccc2Cl)c1F
inactive: [2] | [3] | [5] | [6]
active: [4] 17.4 µM

CNC(=O)N(C)c1nnc(C(C)(C)C)s1
not listed: [1] | [7] | [9]
inactive: all other assays above

CCN(CC)C(=O)C(C)Oc1cccc2ccccc12 (stereo not given)
inactive: [2] | [3] | [7]
active: [4] 6.69 µM | [5] 50 µM | [6] 0.503 µM

CCOC(=O)C(C)OC(=O)c1cc(Oc2ccc(C(F)(F)F)cc2Cl)ccc1[N+](=O)[O-] (stereo not given)
active: [1] 1.57 µM | [5] 14.1 µM
inactive: [3] | [4] | [6] | [9]

Nc1c(Cl)c(F)nc(OCC(=O)O)c1Cl
not listed: [1] | [2]
inactive: all other assays above

COc1cc(OC)nc(NC(=O)NS(=O)(=O)c2ncccc2OCC(F)(F)F)n1
inactive: [1] | [3] | [4] | [5] | [6] | [7]

CC(C)N1C(=O)N(c2ccccc2)CSC1=NC(C)(C)C
inactive: [2] | [3] | [5] | [6] | [7]
active: [4] 16.4 µM

CC(C)NC(=O)N1CC(=O)N(c2cc(Cl)cc(Cl)c2)C1=O
inactive: [3] | [4]
active: [5] 23.4 µM | [6] 10.6 µM

CCOP(=S)(OCC)Oc1nc(Cl)n(C(C)C)n1
active: [6] 2.39 µM
not listed: [1] | [2] | [9]
inactive: all other assays above

CC(C)Nc1nc(Cl)nc(NC(C)C)n1
inactive: [2] | [3] | [4] | [5] | [6]

OC(c1ccc(Cl)cc1)(c1ccc(Cl)cc1)C(Cl)(Cl)Cl
active: [3] 29 µM | [4] 11.6 µM
inactive: [8] | [5] | [6]

CCNP(=S)(OC)O/C(C)=C/C(=O)OC(C)C (stereo not given)
inactive: [3] | [10] | [4] | [6] | [9]
active: [8] 22.1 µM | [5] 29.6 µM

CC1(C)C(C(=O)OC(C#N)c2cccc(Oc3ccccc3)c2)C1(C)C (stereo not given)
active: [8] 13.7 µM | [4] 7.92 µM | [5] 16.9 µM | [6] 9.21 µM
inactive: [2] | [3] | [10] | [9]

CC1(C)C(C=C(Cl)Cl)C1C(=O)OC(C#N)c1cccc(Oc2ccccc2)c1 (stereo not given)
inactive: [3] | [10] | [8] | [9] | [7]
active: [5] 17.9 µM | [6] 9.82 µM

CC(C)(C)C(=O)C(Oc1ccc(Cl)cc1)n1cncn1 (stereo not given)
active: [8] 50 µM | [6] 19.9 µM
not listed: [1] | [7]
inactive: all other assays above

CNC(=O)Oc1cccc2ccccc12
active: [4] 22.9 µM
not listed: [1] | [2] | [5]
inactive: all other assays above

Cc1c(COC(=O)[C@@H]2[C@H](/C=C(\Cl)C(F)(F)F)C2(C)C)cccc1-c1ccccc1
active: [4] 12.7 µM
not listed: [1]
inactive: all other assays above

O=C(Nc1ccccc1-c1ccc(Cl)cc1)c1cccnc1Cl
inactive: [2] | [3] | [4] | [6] | [7]
active: [5] 10.9 µM

C=CCOC(=O)C(C)(C)OC(=O)c1cc(-n2c(=O)cc(C(F)(F)F)n(C)c2=O)ccc1Cl
inactive: [3] | [4] | [5] | [6]

CC1(C)CCC(=Cc2ccc(Cl)cc2)C1(O)Cn1cncn1 (stereo not given)
active: [6] 9.33 µM
not listed: [1] | [2] | [7]
inactive: all other assays above

COc1ccc(-c2ccccc2)cc1NNC(=O)OC(C)C
inactive: [3] | [10] | [4] | [6] | [7]
active: [5] 50 µM

CCC(C)n1c(=O)[nH]c(C)c(Br)c1=O (stereo not given)
inactive: [1] | [3] | [4] | [6] | [7]

Clc1cccc(C(Cl)(Cl)Cl)n1
inactive: [1] | [3] | [4] | [5] | [6]
